# Data published in the supplement of paper PMC10849652.
# Targets with a hit are over-represented here; the source holds about 7,900 in all. About 0.6% of all pairs of compound and target were hits. A number with no mark means an inactive call.
# Legend:
# Assay in all cases: log2 fold change, soluble protein after heating vs DMSO (PISA); higher = thermal stabilisation; K562 cells, 10 uM, 30 min; active = over 0.2 and 3.5 SD of the protein, either way, in both replicates (recomputed)
# [1] = compound: CS(=O)(=O)c1ccc(-c2cnc(N)c(C(=O)Nc3ccccc3)n2)cc1
# Summary of the method: (§1)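 Soluble protein was defined as the supernatant after 21,000xg for 90 min. It came from K562 cells at 2×10^6 cells/mL given 10 μM compound for 30 min, heated in aliquots for 3 min across 48°C-58°C, pooled, and extracted in PBS with 0.5% NP-40 at 4°C, and was quantified by TMTpro 16plex LC-MS/MS with equalised channel sums. Thermal stability against control samples, from duplicates, is reported as log2 fold change.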
# crizotinib = compound: C[C@@H](Oc1cc(-c2cnn(C3CCNCC3)c2)cnc1N)c1c(Cl)ccc(F)c1Cl [crizotinib]
# Summary of the method: as §1
# [2] = compound: C[C@@H]1COCCN1C2=NC(=NC(=C2)C3(CC3)S(=O)(=O)C)C4=C5C=CNC5=CC=C4
# Summary of the method: as §1
# [3] = compound: C[C@H](C1=CC=C(C=C1)C(=O)NC2=C3C=CNC3=NC=C2)N
# Summary of the method: as §1
# duvelisib = compound: C[C@H](Nc1ncnc2nc[nH]c12)c1cc2cccc(Cl)c2c(=O)n1-c1ccccc1 [duvelisib]
# Summary of the method: as §1
# gandotinib = compound: Cc1cc(Nc2cc(CN3CCOCC3)c3nc(C)c(Cc4ccc(Cl)cc4F)n3n2)n[nH]1 [gandotinib]
# Summary of the method: as §1
# tozasertib = compound: Cc1cc(Nc2cc(N3CCN(C)CC3)nc(Sc3ccc(NC(=O)C4CC4)cc3)n2)n[nH]1 [tozasertib]
# Summary of the method: as §1
# [4] = compound: Cc1cc(SCc2sc(-c3ccc(C(F)(F)F)cc3)nc2C)ccc1OCC(=O)O
# Summary of the method: as §1
# doramapimod = compound: Cc1ccc(-n2nc(C(C)(C)C)cc2NC(=O)Nc2ccc(OCCN3CCOCC3)c3ccccc23)cc1 [doramapimod]
# Summary of the method: as §1
# ispinesib = compound: Cc1ccc(C(=O)N(CCCN)[C@@H](c2nc3cc(Cl)ccc3c(=O)n2Cc2ccccc2)C(C)C)cc1 [ispinesib]
# Summary of the method: as §1
# bafetinib = compound: Cc1ccc(NC(=O)c2ccc(CN3CC[C@H](N(C)C)C3)c(C(F)(F)F)c2)cc1Nc1nccc(-c2cncnc2)n1 [bafetinib]
# Summary of the method: as §1
# [5] = compound: Cc1cccc(CC(=O)N2CCc3c2ccc(-c2cn(C)c4ncnc(N)c24)c3F)n1
# Summary of the method: as §1
# nilotinib = compound: Cc1cn(-c2cc(NC(=O)c3ccc(C)c(Nc4nccc(-c5cccnc5)n4)c3)cc(C(F)(F)F)c2)cn1 [nilotinib]
# Summary of the method: as §1
# [6] = compound: Cc1nc(Nc2n[nH]c3c2CN(C(=O)N[C@H](CN(C)C)c2ccccc2)C3(C)C)c2sccc2n1
# Summary of the method: as §1
# dasatinib = compound: Cc1nc(Nc2ncc(C(=O)Nc3c(C)cccc3Cl)s2)cc(N2CCN(CCO)CC2)n1 [dasatinib]
# Summary of the method: as §1
# [7] = compound: Cc1ncc(-c2ccnc(Nc3ccc(S(C)(=O)=O)cc3)n2)n1C(C)C
# Summary of the method: as §1
# [8] = compound: Cn1cc(-c2ccc3c(c2)CCN3C(=O)Cc2cccc(C(F)(F)F)c2)c2c(N)ncnc21
# Summary of the method: as §1
# [9] = compound: Cn1cc(-c2ccc3nnc(C(F)(F)c4ccc5ncccc5c4)n3n2)cn1
# Summary of the method: as §1
# tipifarnib = compound: Cn1cncc1[C@@](N)(c1ccc(Cl)cc1)c1ccc2c(c1)c(-c1cccc(Cl)c1)cc(=O)n2C [tipifarnib]
# Summary of the method: as §1
# mubritinib = compound: FC(F)(F)c1ccc(/C=C/c2nc(COc3ccc(CCCCn4ccnn4)cc3)co2)cc1 [mubritinib]
# Summary of the method: as §1
# Chain of UniProt O60256 (O60256 whole entry, looked up): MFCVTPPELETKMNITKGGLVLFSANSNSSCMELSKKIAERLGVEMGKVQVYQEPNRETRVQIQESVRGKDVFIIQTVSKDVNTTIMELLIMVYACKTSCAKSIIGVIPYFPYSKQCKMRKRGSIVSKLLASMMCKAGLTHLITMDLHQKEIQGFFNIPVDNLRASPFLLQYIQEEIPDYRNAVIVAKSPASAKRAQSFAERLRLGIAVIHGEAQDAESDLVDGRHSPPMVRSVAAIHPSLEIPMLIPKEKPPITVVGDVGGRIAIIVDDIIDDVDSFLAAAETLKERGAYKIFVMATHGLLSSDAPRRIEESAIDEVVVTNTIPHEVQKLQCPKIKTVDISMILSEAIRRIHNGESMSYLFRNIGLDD
# Chain of UniProt P42785 (P42785 whole entry, looked up): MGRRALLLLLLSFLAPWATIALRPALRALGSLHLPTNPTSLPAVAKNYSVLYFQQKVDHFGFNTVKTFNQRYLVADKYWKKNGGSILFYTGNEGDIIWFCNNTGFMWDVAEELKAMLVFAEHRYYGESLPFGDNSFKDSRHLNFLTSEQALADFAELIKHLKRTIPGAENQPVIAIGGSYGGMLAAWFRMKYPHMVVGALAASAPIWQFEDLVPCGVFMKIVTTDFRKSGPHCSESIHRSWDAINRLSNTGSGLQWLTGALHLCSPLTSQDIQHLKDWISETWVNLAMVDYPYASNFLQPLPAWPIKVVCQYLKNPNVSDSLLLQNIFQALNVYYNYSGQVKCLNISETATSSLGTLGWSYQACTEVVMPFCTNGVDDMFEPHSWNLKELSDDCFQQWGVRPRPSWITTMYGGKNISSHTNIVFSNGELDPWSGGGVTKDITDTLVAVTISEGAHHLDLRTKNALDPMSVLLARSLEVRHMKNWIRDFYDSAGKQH
# Chain of UniProt Q92871 (Q92871 whole entry, looked up): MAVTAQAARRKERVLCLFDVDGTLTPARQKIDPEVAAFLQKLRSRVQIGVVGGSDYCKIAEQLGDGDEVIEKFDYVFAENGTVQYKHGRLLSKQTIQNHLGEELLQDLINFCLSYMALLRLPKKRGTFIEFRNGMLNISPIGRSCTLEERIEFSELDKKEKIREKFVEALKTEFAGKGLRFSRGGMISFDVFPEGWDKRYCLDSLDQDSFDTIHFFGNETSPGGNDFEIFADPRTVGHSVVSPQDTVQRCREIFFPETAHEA
# Chain of UniProt Q14181 (Q14181 whole entry, looked up): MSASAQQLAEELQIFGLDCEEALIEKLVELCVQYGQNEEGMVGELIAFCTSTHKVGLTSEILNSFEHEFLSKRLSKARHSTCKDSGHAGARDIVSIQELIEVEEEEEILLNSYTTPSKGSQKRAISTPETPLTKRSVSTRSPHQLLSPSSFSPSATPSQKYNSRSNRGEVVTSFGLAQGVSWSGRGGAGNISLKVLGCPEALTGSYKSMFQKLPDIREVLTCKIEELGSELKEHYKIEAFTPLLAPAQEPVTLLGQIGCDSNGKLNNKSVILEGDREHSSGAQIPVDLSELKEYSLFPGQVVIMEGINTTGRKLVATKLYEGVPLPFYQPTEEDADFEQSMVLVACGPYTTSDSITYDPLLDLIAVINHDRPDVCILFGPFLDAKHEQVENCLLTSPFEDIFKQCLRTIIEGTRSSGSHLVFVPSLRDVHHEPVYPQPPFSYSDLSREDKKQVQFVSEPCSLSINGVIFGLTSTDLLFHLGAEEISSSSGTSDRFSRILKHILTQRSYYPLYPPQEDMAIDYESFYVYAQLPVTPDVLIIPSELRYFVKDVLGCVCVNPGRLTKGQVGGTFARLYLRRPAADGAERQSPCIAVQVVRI
# Chain of UniProt P31321 (P31321 whole entry, looked up): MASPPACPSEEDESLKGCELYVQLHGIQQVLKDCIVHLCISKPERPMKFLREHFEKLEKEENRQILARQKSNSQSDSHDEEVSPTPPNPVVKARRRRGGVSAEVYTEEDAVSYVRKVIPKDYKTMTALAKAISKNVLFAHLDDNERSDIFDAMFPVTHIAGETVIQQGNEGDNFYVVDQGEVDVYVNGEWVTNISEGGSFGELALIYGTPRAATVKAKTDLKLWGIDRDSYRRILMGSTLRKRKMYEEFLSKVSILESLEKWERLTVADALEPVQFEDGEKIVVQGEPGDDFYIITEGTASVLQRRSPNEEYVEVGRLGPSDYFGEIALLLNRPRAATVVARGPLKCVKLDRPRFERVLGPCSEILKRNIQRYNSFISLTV
# Chain of UniProt Q9BRX2 (Q9BRX2 whole entry, looked up): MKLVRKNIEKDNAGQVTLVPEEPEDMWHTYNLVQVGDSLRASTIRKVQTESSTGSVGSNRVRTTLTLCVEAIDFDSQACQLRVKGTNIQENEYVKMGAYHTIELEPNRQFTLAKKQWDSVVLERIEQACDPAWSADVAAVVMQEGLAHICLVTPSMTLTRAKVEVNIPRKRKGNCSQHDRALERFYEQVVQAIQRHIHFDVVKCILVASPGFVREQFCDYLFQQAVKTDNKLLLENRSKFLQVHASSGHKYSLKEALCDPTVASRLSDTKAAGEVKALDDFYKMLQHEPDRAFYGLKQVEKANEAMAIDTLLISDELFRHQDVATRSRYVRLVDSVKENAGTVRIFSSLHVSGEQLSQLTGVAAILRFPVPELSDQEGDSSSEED
# Chain of UniProt Q15257 (Q15257 whole entry, looked up): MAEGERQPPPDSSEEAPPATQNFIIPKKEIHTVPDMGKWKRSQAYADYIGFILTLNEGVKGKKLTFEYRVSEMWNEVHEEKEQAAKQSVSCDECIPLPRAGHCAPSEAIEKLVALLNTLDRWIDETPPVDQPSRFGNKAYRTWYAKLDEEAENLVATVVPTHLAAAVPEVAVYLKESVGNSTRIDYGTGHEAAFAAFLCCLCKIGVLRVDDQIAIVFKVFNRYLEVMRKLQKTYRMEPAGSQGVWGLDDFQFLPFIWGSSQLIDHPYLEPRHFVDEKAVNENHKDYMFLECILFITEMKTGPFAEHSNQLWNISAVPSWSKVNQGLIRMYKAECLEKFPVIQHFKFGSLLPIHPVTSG
# Chain of UniProt Q15172 (Q15172 whole entry, looked up): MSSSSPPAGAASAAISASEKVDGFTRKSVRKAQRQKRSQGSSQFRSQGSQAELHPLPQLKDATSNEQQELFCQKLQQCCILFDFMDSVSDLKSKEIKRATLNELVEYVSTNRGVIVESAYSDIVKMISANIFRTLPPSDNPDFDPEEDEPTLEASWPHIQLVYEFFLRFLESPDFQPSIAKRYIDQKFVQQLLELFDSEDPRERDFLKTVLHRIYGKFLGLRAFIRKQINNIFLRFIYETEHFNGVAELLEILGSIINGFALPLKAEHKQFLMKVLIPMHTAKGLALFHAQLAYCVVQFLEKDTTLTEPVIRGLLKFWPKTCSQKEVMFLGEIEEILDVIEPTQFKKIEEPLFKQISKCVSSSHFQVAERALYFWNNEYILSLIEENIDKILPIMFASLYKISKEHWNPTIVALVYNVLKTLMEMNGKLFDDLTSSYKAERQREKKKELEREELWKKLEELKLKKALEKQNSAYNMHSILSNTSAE
Target,log2 fold change [1],log2 fold change (crizotinib),log2 fold change [2],log2 fold change [3],log2 fold change (duvelisib),log2 fold change (gandotinib),log2 fold change (tozasertib),log2 fold change [4],log2 fold change (doramapimod),log2 fold change (ispinesib),log2 fold change (bafetinib),log2 fold change [5],log2 fold change (nilotinib),log2 fold change [6],log2 fold change (dasatinib),log2 fold change [7],log2 fold change [8],log2 fold change [9],log2 fold change (tipifarnib),log2 fold change (mubritinib)
PRPSAP2 (UniProt O60256),0,0.01,0.112,-0.016,-0.013,0.114,0.038,0.023,-0.007,0.012,-0.034,0.124,-0.024,0.064,-0.028,-0.005,-0.037,-0.018,0.023,-0.008
PMM1 (UniProt Q92871),0.051,0.008,0.032,0.019,0.07,-0.075,-0.114,-0.011,0.027,0.026,-0.2,0.022,-0.606 (active),-0.152,-0.027,0.003,0.05,0.025,0.134,0.066
PELO (UniProt Q9BRX2),0.026,-0.15,-0.037,0.158,0.011,-0.096,0.001,0.07,0.077,-0.336,0.068,0.155,-0.021,-0.067,-0.054,-0.02,0.042,0.061,-0.136,-0.111
PRCP (UniProt P42785),0.012,-0.078,-0.088,-0.037,0.045,0.006,0.036,-0.037,-0.034,-0.096,-0.209,-0.018,0.011,0.009,-0.021,-0.009,0.02,0.008,0.055,0.057
PTPA (UniProt Q15257),-0.001,0.028,0.074,-0.117,0.052,-0.037,0.024,0.013,-0.001,0.091,-0.038,0.011,-0.014,0.012,-0.014,-0.002,0.034,0.03,0.013,0.028
POLA2 (UniProt Q14181),0.116,-0.026,0.143,-0.036,0.121,-0.287 (active),0.091,0.047,-0.013,-0.028,-0.038,0.058,-0.036,-0.072,-0.101,-0.02,0.022,0.001,-0.04,0.041
PPP2R5A (UniProt Q15172),-0.018,-0.154,0.014,0.022,0.033,-0.21,-0.049,0.072,-0.019,-0.056,-0.008,0.027,-0.075,-0.039,-0.205,0.006,0.032,0.006,-0.179,0.012
PRKAR1B (UniProt P31321),0.137,0.132,0.071,0.123,0.199,0.095,0.136,-0.011,-0.03,-0.072,0.132,-0.015,0.062,0.012,-0.013,0.097,0.018,0.126,0.147,-0.286
